Screening data as filed in PubChem BioAssay.
This is a sample that favours compounds with a hit; in the whole collection about 1.1% have one here.
NSD2 inh – NSD2 histone methyltransferase inhibitors, primary screen, biochemical, AlphaScreen, single concentration, set 2. NSD2 peptide methylation, 120 min. AID 743445, 2014. Histone-lysine N-methyltransferase NSD2 (Homo sapiens), O96028. inhibition, % at 12.5 µM. hit rate 0.54% among 310,000; in the data active = inhibition above about 50%
CASP6 VEID inh – human caspase-6 inhibitors, primary screen, biochemical, VEID-R110 fluorescence, single point, set 2. P55212. purified caspase-6, Z-VEID-R110 cleavage fluorescence. inhibition, % at 12.5 µM. hit rate 0.53% among 350,000. AID 686996, 2013;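 active = mean inhibition across replicates at least about 35%, with every replicate also reaching that limit, limit read from the data; inconclusive = only one of the two criteria met; inactive = neither criterion met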;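 note: 0% = median of neutral control wells and 100% = no fluorescence left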
Keap1-Nrf2 PPI – Keap1-Nrf2 protein-protein interaction inhibitors, primary screen, biochemical, fluorescence polarization, single point. AID 504523, 2011. hit rate 0.15% among 340,000. Keap1 Kelch-Nrf2 peptide fluorescence polarization, 1536-well. Kelch-like ECH-associated protein 1 (Homo sapiens), Q14145. inhibition, % at 9.4 µM; in the data active = inhibition above about 12%; inconclusive = no clear call, values can overlap the other calls; inactive = below about 7.3%;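 note: human Keap1 Kelch domain with fluorescein labeled Nrf2 9mer peptide probe; 0% = neutral control wells and 100% = peptide positive control; higher means more block of Keap1 binding to Nrf2 peptide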
N-glyco inh – increase of ERlucT glycosylation luciferase signal, primary screen, N-linked glycosylation inhibitor project, D54 ERlucT cells, luminescence, set 2; D54 ERlucT glycosylation luciferase reporter, 24 h; percent of 100 nM tunicamycin response; reporter increase, % at 12.5 µM; hit rate 0.23% among 360,000; AID 588692, 2011;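 active = mean luciferase reporter signal, scaled so untreated is 0 and the glycosylation-blocking control 100, at or above a set limit in every replicate; inconclusive = mean reaches the limit but not every replicate does; inactive = mean below the limit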;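 note: luciferase carries N-glycosylation sites so blocking glycosylation raises the light; 0% = median of neutral control wells and 100% = median of 100 nM tunicamycin wells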
C-LANA FP – inhibitors of KSHV C-LANA binding to DNA, primary screen, biochemical, fluorescence polarization, FAM-LBS DNA, MBP-C-LANA, single point | Kaposi's sarcoma herpesvirus LANA C-terminal domain (residues 932-1162) DNA binding | inhibition, % at 9 µM | hit rate 0.078% among 340,000;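 active = highest replicate inhibition at or above 60% at 9 µM, even if other replicates fall short; inactive = all replicates below 60% inhibition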;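 note: 0% = neutral control wells and 100% = 4 µM acridine orange control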
HDAC3 inh – HDAC3 deacetylase inhibitors, primary screen, biochemical, fluorescence, cell-free homogeneous; recombinant HDAC3, fluorogenic peptide/trypsin coupled; inhibition, % at 8.3 µM; hit rate 0.15% among 320,000; in the data active = inhibition above about 26%, passing the limit was not always enough; inconclusive = no clear call, values can overlap the other calls
Target sequence (O15379 whole entry, looked up): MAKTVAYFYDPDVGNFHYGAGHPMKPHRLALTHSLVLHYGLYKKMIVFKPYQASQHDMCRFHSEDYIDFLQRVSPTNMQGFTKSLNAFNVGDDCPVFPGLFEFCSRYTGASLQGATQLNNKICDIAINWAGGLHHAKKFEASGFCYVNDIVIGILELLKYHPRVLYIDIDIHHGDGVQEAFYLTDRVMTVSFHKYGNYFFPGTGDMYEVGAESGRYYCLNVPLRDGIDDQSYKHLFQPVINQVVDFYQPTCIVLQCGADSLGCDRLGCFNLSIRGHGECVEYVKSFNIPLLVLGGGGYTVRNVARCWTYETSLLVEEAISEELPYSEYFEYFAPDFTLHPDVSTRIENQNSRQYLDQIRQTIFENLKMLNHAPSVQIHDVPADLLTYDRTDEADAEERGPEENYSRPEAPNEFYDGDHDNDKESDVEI
* hit, by the source's call.

`Nc1c(C(=O)Nc2ccc(S(=O)(=O)N3CCCC3)cc2)sc2nc3ccc(OC(F)(F)F)cc3cc12` gave NSD2 inh 0, Keap1-Nrf2 PPI -2, N-glyco inh 100*, C-LANA FP 0 and HDAC3 inh -2.
O=C(CSc1ccc2c(c1)OCCO2)NCc1ccccc1 was read as NSD2 inh -1, CASP6 VEID inh 38*, Keap1-Nrf2 PPI -4, N-glyco inh 2, C-LANA FP 0 and HDAC3 inh 0.
For C=C(C)C(=O)Nc1ccc2c(c1)OCCOCCOCCO2 the results were CASP6 VEID inh 53*, Keap1-Nrf2 PPI -3, N-glyco inh 0, C-LANA FP 28 and HDAC3 inh -1.
`Cc1ccc(S(=O)(=O)CCC(=O)Nc2ccc(S(=O)(=O)N(C)C)cc2)cc1` gave HDAC3 inh -9.
COc1ccc(OC)c(C2C3CN(C(C)C)CC=C3C(C#N)=C(N)C2(C#N)C#N)c1 (stereo unspecified) was read as NSD2 inh 9, Keap1-Nrf2 PPI 1, N-glyco inh 1, C-LANA FP 20 and HDAC3 inh 1.
CN(CC(=O)Nc1cccc(F)c1)C(=O)c1ccc(C2SCCS2)cc1 was read as NSD2 inh 0, CASP6 VEID inh -1, Keap1-Nrf2 PPI -4, N-glyco inh -2, C-LANA FP 0 and HDAC3 inh 59*.
COc1ccc(-n2c(C)cc(/C=C/c3nc(O)c([N+](=O)[O-])c(=O)[nH]3)c2C)cc1 was read as NSD2 inh 33, CASP6 VEID inh 62*, Keap1-Nrf2 PPI -2, N-glyco inh 3, C-LANA FP 5 and HDAC3 inh 3.
For O=C(Nc1ccc(F)c(Cl)c1)c1cc(C2CCCN(S(=O)(=O)c3cccc4cccnc34)C2)on1 (stereo unspecified) the results were NSD2 inh -4, CASP6 VEID inh 36* and N-glyco inh -6.
For CCOC(=O)c1nn(-c2ccc(OC)cc2)c(=O)c2c(N)scc12 the results were NSD2 inh 13, CASP6 VEID inh 45*, Keap1-Nrf2 PPI -3, N-glyco inh 1, C-LANA FP 0 and HDAC3 inh 2.
COC(=O)[C@]12C[C@H](CC(=O)NCc3ccc(C)o3)C(=O)N(Cc3ccccc3)C1=C[C@H](C1CCCC1)O[C@@H]2C was read as CASP6 VEID inh 66*.
`CC(C)C[C@H](NC(=O)c1nc[nH]c1C(=O)NCc1ccc(CNC(=O)OC(C)(C)C)cc1)C(=O)OC(C)(C)C` gave CASP6 VEID inh -5, Keap1-Nrf2 PPI -4, N-glyco inh -6, C-LANA FP -1 and HDAC3 inh 35*.
For CC1=CC(C)[C@H](/C=N/n2c(=O)[nH]c3c([nH]c4ccc(C)cc43)c2=O)C(C)C1 (stereo partly specified) the results were NSD2 inh -5, CASP6 VEID inh 2, Keap1-Nrf2 PPI -4, N-glyco inh 60*, C-LANA FP -1 and HDAC3 inh 9.
Screening N=C(N)SCc1ncccc1O returned NSD2 inh 12, CASP6 VEID inh 43*, Keap1-Nrf2 PPI 2, N-glyco inh 0, C-LANA FP 5 and HDAC3 inh -4.
COc1cccc(C2CC(=O)N3CN(c4cccc(Cl)c4C)CSC3=C2C#N)c1OC (stereo unspecified) was read as CASP6 VEID inh 4, Keap1-Nrf2 PPI -3, N-glyco inh 1, C-LANA FP -5 and HDAC3 inh 51*.
CCOc1ccccc1-c1c2cc(O)c(=O)cc-2oc2cc(O)c(O)cc12 was read as Keap1-Nrf2 PPI active, N-glyco inh -13 and C-LANA FP 158*.
For Nc1nc(-c2ccco2)nn1C(=O)c1cccnc1 the results were NSD2 inh 0, Keap1-Nrf2 PPI -3, N-glyco inh 1, C-LANA FP -1 and HDAC3 inh 18.
O=C(CCCN1C(=O)/C(=C\c2cccs2)SC1=S)Nc1ccc(C(=O)O)cc1 was read as NSD2 inh 13, CASP6 VEID inh 1, Keap1-Nrf2 PPI 0, N-glyco inh 3, C-LANA FP -2 and HDAC3 inh 0.
CN1CCN(CC(=O)Nc2cc(N(C)C)nc3ccccc23)CC1 was read as NSD2 inh 4, CASP6 VEID inh -14, Keap1-Nrf2 PPI 2, N-glyco inh 44*, C-LANA FP 0 and HDAC3 inh -21.
`COC(=O)CCc1c(C)c(C(=O)c2cc(F)c(F)c(F)c2F)c2ccccn12` gave NSD2 inh 31, CASP6 VEID inh 62*, Keap1-Nrf2 PPI -2, N-glyco inh 1, C-LANA FP 0 and HDAC3 inh 3.
`CC1C=CC=CCCC=CC=CC=CC=CC(OC2O[C@H](C)[C@@H](O)[C@H](N)[C@@H]2O)CC(O)C(C(=O)O)C(O)CC(=O)CC(O)C(O)CCC(O)CC(O)CC(O)CC(=O)OC(C)C(C)C1O` (stereo partly specified) gave NSD2 inh 4.
Cn1c(=O)n(C)c2cc(NS(=O)(=O)c3ccccc3)ccc21 was read as NSD2 inh 1, Keap1-Nrf2 PPI -6, N-glyco inh 34*, C-LANA FP 0 and HDAC3 inh 10.
Screening O=C(c1cccc(Br)c1)N1CCCc2ccccc21 returned NSD2 inh 2, CASP6 VEID inh 0, Keap1-Nrf2 PPI 2, N-glyco inh 0, C-LANA FP -1 and HDAC3 inh -7.
Screening CO[C@H]1CN(C)C(=O)c2cc(NS(C)(=O)=O)ccc2OC[C@@H](C)N(Cc2ccccc2)C[C@H]1C returned CASP6 VEID inh 3.
C[C@@H]1CN([C@H](C)CO)C(=O)c2cc(NC(=O)Cc3ccccc3)ccc2O[C@@H](C)CCCCO[C@@H]1CN(C)C(=O)Nc1cccc2ccccc12 was read as CASP6 VEID inh 1.
`NC(=O)c1c(NC(=O)C2CC=CCC2C(=O)O)sc2c1CCCCC2` (stereo unspecified) gave NSD2 inh 3, CASP6 VEID inh 52*, Keap1-Nrf2 PPI -4, N-glyco inh 1, C-LANA FP 4 and HDAC3 inh 3.
For Cc1ccc2oc(C(=O)N(Cc3ccc(N(C)C)cc3)C3CCS(=O)(=O)C3)c(C)c2c1 (stereo unspecified) the results were NSD2 inh 13, CASP6 VEID inh 59*, Keap1-Nrf2 PPI 0, N-glyco inh -3, C-LANA FP 0 and HDAC3 inh 10.
Screening COc1ccc(-n2c(=O)/c(=C\c3cccs3)s/c2=C(/C#N)C(=O)NCCN2CCOCC2)cc1 returned NSD2 inh -5, CASP6 VEID inh -1, Keap1-Nrf2 PPI -7, N-glyco inh -7, C-LANA FP 3 and HDAC3 inh -5.
`CC(C)CCN1CCC(CN2CCNC(=O)C2=O)CC1` gave CASP6 VEID inh 11, Keap1-Nrf2 PPI 0, N-glyco inh 3 and C-LANA FP 2.
